aSyn UTR act: Activators via SNCA 5'UTR binding, MLPCN. alpha-synuclein 5'UTR reporter, activators screen. activity score, % (tested at 7.5 µM), hits read low. 300,000 tested, 7.1% active. AID 1814, 2009; in the data active = activity score below about -60%
Of the large screens only hits and unclear results are named; the others gave an inactive call. The list is a sample of the results.

O=[N+]([O-])c1ccc(Sc2n[nH]c(-c3ccccc3)n2)nc1	aSyn UTR act -73
Nc1ccc2nc(N3CCOCC3)sc2c1	aSyn UTR act -69
CC(C)c1ccc2nc(SCC(=O)NCC3CCCO3)c(C#N)cc2c1 (stereo not given)	aSyn UTR act -143
O=C(Nc1nc2ccccc2s1)c1ccc([N+](=O)[O-])o1	aSyn UTR act -173.0
Clc1ccc2nc(CSCc3ccccc3)cn2c1	aSyn UTR act -167
N/C(=N\OC(=O)Nc1ccc(Cl)cc1)c1ncc(C(F)(F)F)cc1Cl	aSyn UTR act -73
COc1ccc(N2CCN(c3nc4ccccn4c(=O)c3C=O)CC2)cc1	aSyn UTR act -68
CC(=O)Nc1nc2cccc([N+](=O)[O-])c2s1	aSyn UTR act -67.8
O=C(NNC(=S)Nc1ccccc1Cl)c1ccccc1Br	aSyn UTR act -94.1
Cc1cc(/C=C2/C(=O)NN(c3ccccc3)C2=O)c(C)n1-c1cccc(O)c1	aSyn UTR act -74.4
O=C(NC1CCCCC1)c1cc(-c2ccco2)on1	aSyn UTR act -128
CCn1nc(C(=O)OCC(=O)Nc2nc(-c3ccc(OC)cc3)cs2)c2ccccc2c1=O	aSyn UTR act -115.8
CC(=O)Nc1cccc(C(=O)/C=C/c2ccc(C)cc2)c1	aSyn UTR act -123
O=[N+]([O-])c1ccc(Cc2nnc(-c3ccc(F)cc3)o2)cc1	aSyn UTR act -86
COc1ccc(-c2cc(C(=O)NC(C)C)no2)cc1	aSyn UTR act -71
Cc1cc(C)c2c(=O)n(-c3ccccc3)[nH]c2n1	aSyn UTR act -72
COc1ccc(N(/N=C2\Sc3ccccc3C2=O)C(C)=O)cc1	aSyn UTR act -142.7
O=C(Nc1cccc2nsnc12)c1ccc2c(c1)OCO2	aSyn UTR act -109.7
COc1ccc(C(=O)NCC2OCCc3ccccc32)c(O)c1 (stereo not given)	aSyn UTR act -88.4
CC(=O)Nc1ccc(S(=O)(=O)N(Cc2cc3ccc(C)cc3[nH]c2=O)CC2CCCO2)cc1 (stereo not given)	none
O=C(NC(=S)Nc1ccc(N2CCCCC2)cc1)c1ccco1	aSyn UTR act -182
CCCCNC(=O)c1ccc(Cn2c(=S)[nH]c3c([nH]c4ccc(OC)cc43)c2=O)cc1	none
CCOC(=O)c1ccc(Nc2nc(N)c3cc(OC)c(OC)cc3n2)cc1	aSyn UTR act -104.3
O=C(c1ccc(Br)cc1)C(CN1CCOCC1)c1ccccc1 (stereo not given)	aSyn UTR act -152.2
COc1ccc(C(=O)c2ccc(OC)cc2O)c(O)c1	aSyn UTR act -120
O=C(Nc1ccccc1Cl)c1cccs1	aSyn UTR act -71
CCCOc1ncnc2c1[nH]c1ccc(C)cc12	aSyn UTR act -92.2
O=C(COC(=O)c1ccccc1NCc1ccco1)Nc1ccc2c(c1)OCO2	aSyn UTR act -67
COc1ccccc1NS(=O)(=O)c1cccc(-n2c(O)c(C=Nc3ccccc3C(=O)O)c3ccccc3c2=O)c1	aSyn UTR act -66
Cc1ccc(NC(=O)c2cn(-c3cccc(C)n3)cn2)cc1	aSyn UTR act -212
CCOc1ccccc1NC(=O)C(OC(=O)c1ccc(O)cc1)c1ccccc1 (stereo not given)	aSyn UTR act -61.7
COc1ccc(Nc2cc(C)nc(N)n2)cc1	aSyn UTR act -64.0
Cc1cc(/C=C2/C(=O)NN(c3ccccc3)C2=O)c(C)n1-c1ccc(O)cc1	aSyn UTR act -138
CCOCc1nnc(NC(=O)c2ccc(OC)cc2)s1	aSyn UTR act -73
Nc1nc(NC(=O)c2ccco2)nn1-c1ccccc1	aSyn UTR act -66
COc1ccccc1OCc1ccc(C(=O)Nc2ccccc2F)cc1	aSyn UTR act -74.9
CCCCOC(=O)N/N=C/C=C/c1ccccc1	aSyn UTR act -88
COc1ccc(OCCn2c(=O)sc3ccccc32)cc1	aSyn UTR act -142.4
COc1ccc(-c2nnc3c4ccccc4c(C)nn23)cc1	aSyn UTR act -206.0
Oc1c(N=Nc2ccccn2)ccc2ccccc12	none
COc1ccc(OCc2cccc(C(=O)Nc3ccc(CN4CCCCC4)cc3)c2)cc1	aSyn UTR act -112.0
O=C(Nc1ccc(Br)cc1)c1cnc[nH]1	aSyn UTR act -107.1
Nc1nc2ccc(C(=O)Nc3ccccc3)cc2s1	aSyn UTR act -129.3
Cc1ccc(-c2noc(C3CCCN(C(=O)c4ccccc4)C3)n2)o1 (stereo not given)	aSyn UTR act -154
CCOC(=O)c1c(C)oc2c1c1c(c3ccccc32)OCN(CCCC(=O)O)C1	aSyn UTR act -108
COc1ccc(Nc2ncnc3sccc23)cc1	aSyn UTR act -98
Cc1cc(C(=O)N2CCN(c3cccc(Cl)c3)CC2)c(C)o1	aSyn UTR act -137
O=C(NC1CCCCCC1)C(=O)NC1CCCC1	aSyn UTR act -66.5
CN(C)c1ccc(NC(=S)NCC2CCCO2)cc1 (stereo not given)	aSyn UTR act -101.0
Cc1c(C(=O)NCC2CCCO2)oc2ccc(Br)cc12 (stereo not given)	aSyn UTR act -82
COC(=O)c1ccc(Nc2cc(C)nc3ccccc23)cc1	none
CCC(=O)NC(=S)Nc1ccc(N2CCOCC2)cc1	aSyn UTR act -82
O=C(COc1ccc(C(=O)c2ccccc2)cc1)NCc1ccc(F)cc1	none
COCc1nc(-c2ccc(-c3ccccc3)nc2OC)no1	aSyn UTR act -100
COc1cccc(C(=O)Nc2nnc(-c3ccccc3)s2)c1	aSyn UTR act -224
COc1ccccc1C1N=C(c2ccccc2C)NO1 (stereo not given)	aSyn UTR act -120.4
CC(C)c1ccc(C(=O)N/N=C/c2cccc(Cl)c2Cl)cc1	aSyn UTR act -65.5
O=C(Nc1ccccc1)Nc1cccn(Cc2c(F)cccc2Cl)c1=O	aSyn UTR act -103.1
C/C(=N/NC(=O)c1ccccc1)c1ccc(NC(=O)C(F)(F)F)cc1	aSyn UTR act -69
Cn1c(SCc2ccccc2Cl)nnc1-c1cnccn1	aSyn UTR act -92
Cc1ccn2c(C(=O)CSc3ccccc3)c(C)nc2c1	aSyn UTR act -65
COc1ccccc1NC(=S)N(Cc1ccco1)Cc1cc2cc(C)c(C)cc2[nH]c1=O	none
COc1ncccc1-c1nnn(-c2ccc(Cl)c(Cl)c2)n1	aSyn UTR act -169.0
O=C(N/N=C/c1ccccn1)c1c[nH]c2ccccc12	aSyn UTR act -79
O=c1c2ccccc2ncn1CCOc1ccccc1[N+](=O)[O-]	aSyn UTR act -63
COc1ccc(/C=C/C(=O)C(C(N)=O)=C2SCCS2)cc1	aSyn UTR act -109.0
COc1ccc(-c2csc(Nc3ccc(C)cn3)n2)cc1	aSyn UTR act -180
O=C(Nc1ccc([N+](=O)[O-])cc1)C(=O)Nc1cccc(C(=O)O)c1	none
CCOC(=O)c1sc(-c2ccc(Br)cc2)cc1N	aSyn UTR act -185
O=C(Nc1nnc(-c2ccccc2Cl)s1)c1ccccc1F	aSyn UTR act -173
Cc1ccc(-c2nn(-c3ccccc3)cc2CO)o1	aSyn UTR act -82
CCOC(=O)CCS(=O)(=O)c1nc(-c2ccccc2)cc(C(F)(F)F)n1	aSyn UTR act -129.3
COC(=O)c1c(NC(=O)c2ccc(Br)s2)sc2c1CCC2	aSyn UTR act -92
O=C(Cc1ccccc1)n1nc(-c2ccco2)nc1SCc1ccccc1	aSyn UTR act -70.8
Cc1ccc(CNc2ccc(N3CCOCC3)cc2)cc1	aSyn UTR act -108
S=C(NN=C1CCCCCC1)Nc1ccc(Cl)cc1	aSyn UTR act -71
CCn1c(C)csc1=NC(=O)c1ccccc1O	aSyn UTR act -249
O/C(=C\c1ccc2ccccc2n1)c1ccncc1	aSyn UTR act -69
O=C(NNC(=O)c1ccc(-c2ccccc2)cc1)c1ccccc1	aSyn UTR act -64
CCC(=O)Nc1ccc(-c2csc(C)n2)cc1	aSyn UTR act -81
Cc1cc(Cl)cc2sc(NC(=O)c3ccco3)nc12	aSyn UTR act -123

Screens as filed in PubChem BioAssay.
